From the supplement of paper PMC10849652
Of roughly 8,800 targets only a part is listed; those with a hit were picked by preference. About 0.5% of all pairs of compound and target were hits.

How the values were obtained:
Assay in all cases: log2 fold change, soluble protein after heating vs DMSO (PISA); higher = thermal stabilisation; K562 lysate, 10 uM; active = over 0.2 and 3.5 SD of the protein, either way, in both replicates (recomputed)
[1] = compound: C1=CC=C(C=C1)[C@H](COC2=CC3=C(C=C2)NC(=O)N3)NC(=O)C4=CC=CN(C4=O)CC5=CC(=C(C=C5)F)F
In short: (§1)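 To prepare the extract, K562 pellets were dounce-homogenised in PBS pH 7.4 with 1 mM MgCl2, giving crude material at 1 mg/mL protein. This was treated with 10 μM compound for 30 min, then heated in aliquots for 3 min over 48°C-58°C before pooling and addition of NP-40 to 0.5% at 4°C. Centrifugation at 21,000xg for 90 min left soluble protein in the supernatant, which TMTpro 16plex LC-MS/MS quantified with equalised channel sums. Results are log-two fold changes in thermal stability compared with solvent controls, from duplicates.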

[2] = compound: CC1=C(SC2=C1C(=N[C@H](C3=NN=C(N32)C)CC(=O)N)C4=CC=C(C=C4)Cl)C
In short: as §1

[3] = compound: CC1=C2C(=CC=C1)N=C(N(C2=O)C3=CC=CC=C3C)CN4C=NC5=C(N=CN=C54)N
In short: as §1

[4] = compound: Cc1sc2c(c1C)C(c1ccc(Cl)cc1)=N[C@@H](CC(=O)OC(C)(C)C)c1nnc(C)n1-2
In short: as §1

[5] = compound: c1ccc([C@@H]2C[C@H]2NC2CCNCC2)cc1
In short: as §1

Measured: log2 fold change

PDXK (UniProt O00764)
inactive: [1] 0.014 | [2] -0.039 | [3] -0.029 | [4] -0.028 | [5] -0.056

PPP1R8 (UniProt Q12972)
Sequence of UniProt Q12972 (Q12972 whole entry, looked up): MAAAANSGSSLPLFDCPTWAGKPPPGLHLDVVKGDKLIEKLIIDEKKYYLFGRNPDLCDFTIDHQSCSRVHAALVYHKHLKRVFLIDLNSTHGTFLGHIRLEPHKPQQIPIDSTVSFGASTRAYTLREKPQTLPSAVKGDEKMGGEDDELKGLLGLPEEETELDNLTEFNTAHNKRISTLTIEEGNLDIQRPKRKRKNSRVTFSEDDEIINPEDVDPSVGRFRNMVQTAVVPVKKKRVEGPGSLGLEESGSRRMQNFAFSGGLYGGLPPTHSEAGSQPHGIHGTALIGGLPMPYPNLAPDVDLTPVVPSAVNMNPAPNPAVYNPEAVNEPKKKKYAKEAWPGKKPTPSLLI
inactive: [1] 0.006 | [2] 0.017 | [3] 0.003 | [4] 0.059 | [5] -0.142

PHC1 (UniProt P78364)
inactive: [1] 0.025 | [2] 0.001 | [3] 0.041 | [4] -0.049

PHF14 (UniProt O94880)
inactive: [1] 0.048 | [2] 0.025 | [3] -0.038 | [4] 0.019

POGK (UniProt Q9P215)
inactive: [1] -0.142 | [2] 0.13 | [3] -0.008 | [4] 0.016 | [5] -0.068

POLR3E (UniProt Q9NVU0)
Sequence of UniProt Q9NVU0 (Q9NVU0 whole entry, looked up): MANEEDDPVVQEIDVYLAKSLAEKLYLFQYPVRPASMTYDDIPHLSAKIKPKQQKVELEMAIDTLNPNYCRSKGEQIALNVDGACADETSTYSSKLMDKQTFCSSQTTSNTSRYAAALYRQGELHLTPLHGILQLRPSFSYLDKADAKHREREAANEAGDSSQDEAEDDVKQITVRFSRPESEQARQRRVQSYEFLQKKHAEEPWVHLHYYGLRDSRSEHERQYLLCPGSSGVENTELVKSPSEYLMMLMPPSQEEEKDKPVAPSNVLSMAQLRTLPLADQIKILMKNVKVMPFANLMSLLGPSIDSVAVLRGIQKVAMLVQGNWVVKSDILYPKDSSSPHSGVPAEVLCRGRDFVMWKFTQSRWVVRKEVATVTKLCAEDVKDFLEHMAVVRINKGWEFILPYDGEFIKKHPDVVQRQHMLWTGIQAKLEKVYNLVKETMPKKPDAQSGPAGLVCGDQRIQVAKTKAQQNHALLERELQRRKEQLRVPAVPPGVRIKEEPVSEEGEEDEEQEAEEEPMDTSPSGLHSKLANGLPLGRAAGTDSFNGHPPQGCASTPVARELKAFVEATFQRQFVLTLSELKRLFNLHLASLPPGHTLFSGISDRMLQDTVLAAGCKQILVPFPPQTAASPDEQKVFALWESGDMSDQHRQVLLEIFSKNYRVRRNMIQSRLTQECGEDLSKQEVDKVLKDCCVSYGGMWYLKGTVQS
inactive: [1] -0.031 | [2] -0.003 | [3] -0.001 | [4] -0.002 | [5] -0.012

PTK2 (UniProt Q05397)
inactive: [1] 0.006 | [2] -0.027 | [3] -0.003 | [4] 0.023 | [5] -0.131

PRKACA (UniProt P17612)
inactive: [1] 0.029 | [2] 0.019 | [3] 0.008 | [4] -0.013 | [5] -0.245

PCBP2 (UniProt F8W0G4)
inactive: [1] 0.16 | [2] 0.052 | [3] 0.043 | [4] 0.103

PEF1 (UniProt Q9UBV8)
Sequence of UniProt Q9UBV8 (Q9UBV8 whole entry, looked up): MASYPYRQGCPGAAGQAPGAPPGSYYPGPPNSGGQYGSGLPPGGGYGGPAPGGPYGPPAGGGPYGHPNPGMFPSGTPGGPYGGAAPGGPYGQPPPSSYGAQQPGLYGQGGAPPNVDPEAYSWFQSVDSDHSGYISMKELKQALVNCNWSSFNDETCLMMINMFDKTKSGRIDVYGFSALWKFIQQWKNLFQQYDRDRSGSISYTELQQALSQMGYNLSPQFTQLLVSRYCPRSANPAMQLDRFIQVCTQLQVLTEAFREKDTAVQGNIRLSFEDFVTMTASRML
inactive: [1] 0.016 | [2] -0.039 | [3] 0.055 | [4] 0.048 | [5] -0.031

PPFIA2 (UniProt O75334)
Sequence of UniProt O75334 (O75334 whole entry, looked up): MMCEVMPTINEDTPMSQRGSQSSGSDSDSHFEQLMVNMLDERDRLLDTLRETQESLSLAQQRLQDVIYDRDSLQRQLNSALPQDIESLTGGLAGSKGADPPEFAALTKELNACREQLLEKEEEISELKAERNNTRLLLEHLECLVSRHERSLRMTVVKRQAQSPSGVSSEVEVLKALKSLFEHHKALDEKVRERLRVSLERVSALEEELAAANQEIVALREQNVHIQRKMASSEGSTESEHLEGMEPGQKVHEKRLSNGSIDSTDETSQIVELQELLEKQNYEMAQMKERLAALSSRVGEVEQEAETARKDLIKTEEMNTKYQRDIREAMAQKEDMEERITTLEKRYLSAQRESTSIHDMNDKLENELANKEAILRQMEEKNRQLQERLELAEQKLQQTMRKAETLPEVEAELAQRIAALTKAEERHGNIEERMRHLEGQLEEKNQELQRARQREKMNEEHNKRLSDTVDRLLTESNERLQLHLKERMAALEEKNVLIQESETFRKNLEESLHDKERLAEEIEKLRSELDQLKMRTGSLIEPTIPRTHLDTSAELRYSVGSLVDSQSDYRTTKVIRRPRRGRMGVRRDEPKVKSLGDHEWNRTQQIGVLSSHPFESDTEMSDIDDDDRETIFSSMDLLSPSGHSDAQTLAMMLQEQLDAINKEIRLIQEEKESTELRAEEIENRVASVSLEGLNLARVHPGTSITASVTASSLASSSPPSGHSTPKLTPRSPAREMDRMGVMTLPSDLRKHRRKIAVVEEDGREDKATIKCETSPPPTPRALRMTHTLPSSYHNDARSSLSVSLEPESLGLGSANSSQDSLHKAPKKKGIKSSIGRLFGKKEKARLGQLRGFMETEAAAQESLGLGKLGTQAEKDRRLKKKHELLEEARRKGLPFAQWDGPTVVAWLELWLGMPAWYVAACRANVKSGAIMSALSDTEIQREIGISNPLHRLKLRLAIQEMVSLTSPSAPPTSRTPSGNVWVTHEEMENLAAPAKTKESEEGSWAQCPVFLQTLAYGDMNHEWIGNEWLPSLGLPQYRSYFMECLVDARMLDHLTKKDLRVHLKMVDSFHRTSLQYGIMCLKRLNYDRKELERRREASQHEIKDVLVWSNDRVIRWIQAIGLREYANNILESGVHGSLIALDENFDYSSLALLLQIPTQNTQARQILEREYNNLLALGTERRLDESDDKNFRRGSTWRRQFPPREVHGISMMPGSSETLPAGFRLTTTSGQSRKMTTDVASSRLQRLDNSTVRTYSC
inactive: [1] 0.022 | [2] 0.041 | [3] 0.003 | [4] -0.016 | [5] -0.132

PIM1 isoform 2 (UniProt P11309)
inactive: [1] -0.115 | [2] -0.046 | [3] -0.127 | [4] -0.025 | [5] -0.191

PI4KB (UniProt Q9UBF8)
Sequence of UniProt Q9UBF8 (Q9UBF8 whole entry, looked up): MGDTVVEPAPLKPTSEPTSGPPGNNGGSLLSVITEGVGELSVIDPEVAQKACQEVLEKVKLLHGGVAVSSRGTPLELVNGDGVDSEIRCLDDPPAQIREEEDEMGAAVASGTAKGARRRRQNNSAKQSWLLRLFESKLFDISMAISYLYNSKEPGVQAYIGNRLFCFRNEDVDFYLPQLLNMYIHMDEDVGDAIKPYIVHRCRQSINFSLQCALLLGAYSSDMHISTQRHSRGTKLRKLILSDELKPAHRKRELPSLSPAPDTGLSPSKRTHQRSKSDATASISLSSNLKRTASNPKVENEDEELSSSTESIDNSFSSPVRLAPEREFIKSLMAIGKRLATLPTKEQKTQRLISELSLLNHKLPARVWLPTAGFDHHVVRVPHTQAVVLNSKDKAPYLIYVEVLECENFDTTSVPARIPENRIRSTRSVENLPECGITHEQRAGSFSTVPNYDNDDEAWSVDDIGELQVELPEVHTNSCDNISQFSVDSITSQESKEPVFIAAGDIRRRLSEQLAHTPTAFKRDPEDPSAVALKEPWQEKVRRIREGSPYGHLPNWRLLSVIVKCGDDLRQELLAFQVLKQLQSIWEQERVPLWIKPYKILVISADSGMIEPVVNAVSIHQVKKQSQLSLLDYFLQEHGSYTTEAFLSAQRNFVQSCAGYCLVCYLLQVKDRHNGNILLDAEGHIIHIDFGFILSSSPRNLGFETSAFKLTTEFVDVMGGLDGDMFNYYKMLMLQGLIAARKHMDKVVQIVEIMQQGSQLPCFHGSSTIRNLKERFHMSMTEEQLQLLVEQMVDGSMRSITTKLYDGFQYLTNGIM
inactive: [1] 0.022 | [2] -0.006 | [3] -0.019 | [4] -0.005 | [5] 0.002

POLR2M (UniProt P0CAP2)
Sequence of UniProt P0CAP2 (P0CAP2 whole entry, looked up): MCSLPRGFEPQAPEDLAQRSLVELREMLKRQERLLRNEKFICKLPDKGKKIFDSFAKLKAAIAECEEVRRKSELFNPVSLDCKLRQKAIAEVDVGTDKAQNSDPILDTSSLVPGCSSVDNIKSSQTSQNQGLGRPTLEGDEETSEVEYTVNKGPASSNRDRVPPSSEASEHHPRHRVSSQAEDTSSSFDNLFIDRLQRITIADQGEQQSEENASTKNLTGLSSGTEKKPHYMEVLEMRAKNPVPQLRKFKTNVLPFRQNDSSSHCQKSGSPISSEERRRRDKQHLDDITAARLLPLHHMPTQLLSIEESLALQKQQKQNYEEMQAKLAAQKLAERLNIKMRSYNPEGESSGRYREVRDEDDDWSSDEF
inactive: [1] 0.026 | [2] -0.005 | [3] 0.025 | [4] 0.024 | [5] 0.005

POLR2B (UniProt P30876)
inactive: [1] -0.021 | [2] 0.024 | [3] 0.019 | [4] 0.021 | [5] 0.013

PDXDC1 (UniProt Q6P996)
inactive: [1] 0.025 | [2] 0.022 | [3] 0.01 | [4] 0.02 | [5] 0.014

PTGS1 isoform 6 (UniProt P23219)
Sequence of UniProt P23219 (P23219 whole entry, looked up): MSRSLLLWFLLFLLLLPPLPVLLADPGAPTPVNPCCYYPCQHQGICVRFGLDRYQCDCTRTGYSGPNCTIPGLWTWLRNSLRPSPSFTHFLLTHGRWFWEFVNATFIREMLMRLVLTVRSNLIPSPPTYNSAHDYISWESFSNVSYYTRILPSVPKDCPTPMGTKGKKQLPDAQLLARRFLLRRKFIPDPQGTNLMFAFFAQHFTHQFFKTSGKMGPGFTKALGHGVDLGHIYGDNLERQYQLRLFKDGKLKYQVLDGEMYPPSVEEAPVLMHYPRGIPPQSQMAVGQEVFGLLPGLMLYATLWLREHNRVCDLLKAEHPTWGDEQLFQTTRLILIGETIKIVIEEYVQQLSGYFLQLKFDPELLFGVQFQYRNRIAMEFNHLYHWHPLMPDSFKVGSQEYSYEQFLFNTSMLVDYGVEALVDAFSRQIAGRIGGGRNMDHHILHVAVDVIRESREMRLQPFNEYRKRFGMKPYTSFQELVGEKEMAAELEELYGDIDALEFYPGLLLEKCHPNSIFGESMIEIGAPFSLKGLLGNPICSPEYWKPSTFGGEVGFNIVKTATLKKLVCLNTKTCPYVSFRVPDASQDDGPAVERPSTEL
inactive: [1] -0.007 | [2] -0.035 | [3] 0.077 | [4] -0.026 | [5] -0.11

PIK3R1 (UniProt P27986)
inactive: [1] -0.014 | [2] -0.065 | [3] 0.313 | [4] -0.024 | [5] -0.007

PCBP3 (UniProt P57721)
Sequence of UniProt P57721 (P57721 whole entry, looked up): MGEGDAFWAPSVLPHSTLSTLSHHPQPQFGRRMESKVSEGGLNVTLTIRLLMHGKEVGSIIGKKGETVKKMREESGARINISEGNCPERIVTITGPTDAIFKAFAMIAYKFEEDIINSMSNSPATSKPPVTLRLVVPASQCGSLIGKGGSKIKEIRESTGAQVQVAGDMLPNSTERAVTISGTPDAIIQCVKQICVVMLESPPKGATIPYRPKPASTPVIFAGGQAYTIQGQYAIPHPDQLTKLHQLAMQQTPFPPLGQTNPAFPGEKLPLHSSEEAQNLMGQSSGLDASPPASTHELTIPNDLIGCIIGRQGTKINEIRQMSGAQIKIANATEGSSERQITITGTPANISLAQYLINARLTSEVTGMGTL
inactive: [1] -0.028 | [2] 0.014 | [3] -0.026 | [4] 0.021 | [5] 0

PHLDB1 (UniProt Q86UU1)
inactive: [1] -0.006 | [2] 0.007 | [3] 0.054 | [4] -0.027 | [5] 0.036

PIP4K2C (UniProt Q8TBX8)
inactive: [1] -0.12 | [2] -0.062 | [3] -0.113 | [4] -0.023 | [5] -0.011

PPCDC (UniProt Q96CD2)
Sequence of UniProt Q96CD2 (Q96CD2 whole entry, looked up): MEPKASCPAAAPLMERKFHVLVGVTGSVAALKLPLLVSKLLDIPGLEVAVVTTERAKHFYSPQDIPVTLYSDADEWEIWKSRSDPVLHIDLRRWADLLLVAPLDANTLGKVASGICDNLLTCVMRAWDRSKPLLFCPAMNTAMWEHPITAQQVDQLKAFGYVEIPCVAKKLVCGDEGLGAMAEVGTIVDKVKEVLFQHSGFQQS
inactive: [1] -0.02 | [2] 0.034 | [3] -0.054 | [4] -0.074 | [5] -0.191

PUM1 isoform 3 (UniProt Q14671)
inactive: [1] -0.057 | [2] 0.048 | [3] 0.024 | [4] -0.003 | [5] 0.054

PPP2R5B (UniProt Q15173)
inactive: [1] -0.08 | [2] -0.037 | [3] -0.024 | [4] -0.006 | [5] 0.066

PMS1 (UniProt P54277)
inactive: [1] -0.011 | [2] -0.056 | [3] 0 | [4] -0.06 | [5] -0.006
